Shown are actives, neighbours in structure and some others; about 4.6% of the full set was active somewhere.
TRHR agonist: qHTS for Small Molecule Agonists and Allosteric Enhancers of Human TRH Receptor: Primary Screen for Agonists; 360,000 tested, 0.18% active; Thyrotropin-releasing hormone receptor (Homo sapiens), P34981; activation, % at 2 µM; TRHR cells, calcium flux fluo-8, FDSS agonist mode; further: 0% is about no effect
Target sequence (P34981 whole entry, looked up): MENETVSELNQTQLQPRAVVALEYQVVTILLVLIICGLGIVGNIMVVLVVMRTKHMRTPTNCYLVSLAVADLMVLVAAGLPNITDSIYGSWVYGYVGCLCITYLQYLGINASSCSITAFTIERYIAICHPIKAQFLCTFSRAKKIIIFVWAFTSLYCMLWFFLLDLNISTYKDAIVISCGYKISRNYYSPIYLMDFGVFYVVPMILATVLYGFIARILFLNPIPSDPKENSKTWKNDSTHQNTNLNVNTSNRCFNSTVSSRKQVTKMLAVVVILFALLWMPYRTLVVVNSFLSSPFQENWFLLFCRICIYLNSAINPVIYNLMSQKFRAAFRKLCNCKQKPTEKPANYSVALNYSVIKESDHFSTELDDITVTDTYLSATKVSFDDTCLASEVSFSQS
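Read-out: compound-evoked intracellular calcium rise in TRHR cells, fluo-8 dye, kinetic FDSS fluorescence at 1 s/cycle following a 10-cycle baseline. Cells cultured overnight before dye loading (30 min–1.5 h, RT).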
D1 PAM: Potentiators of Human D1 Dopamine Receptor: qHTS; 360,000 tested, 0.036% active; HEK293 TREx D1 cells, calcium flux, dopamine EC20 potentiation; AID 504651, 2011; D(1A) dopamine receptor (Homo sapiens), P21728; potentiation, % at 10 µM; in the data active means potentiation above about 30%; further: 0% is about no effect
D1 antag: Antagonist of Human D 1 Dopamine Receptor: qHTS; activity change, negative = inhibition, % at 10 µM; HEK293 TREx D1 cells, calcium flux, dopamine EC80; active compounds read low; 360,000 tested, 3.2% active; in the data active means activity change below about -30%; further: on the % scale 0 is the no-effect control and ±100 the full control effect
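Tetracycline-induced HEK293 Trex D1 cells, force-coupled to calcium, dye-loaded; compounds added and read 180 s, then EC80 dopamine added and calcium flux tracked kinetically another 180 s.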
TRHR enhancer: qHTS for Small Molecule Agonists and Allosteric Enhancers of Human TRH Receptor: Primary Screen for Enhancers | TRHR cells, fluo-8 calcium fluorescence, EC20 TRH enhancement | enhancement, % at 2 µM | 360,000 tested, 0.66% active | AID 493056, 2011; in the data active means enhancement above about 30%; further: 0% is about no effect
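Enhancer read-out: after compound pinning and an initial kinetic agonist-mode read, an EC20 of TRH (10 nM final) was injected and fluo-8 calcium signal (Ex 480/Em 530) followed at 1 s/cycle for 100 cycles in TRHR-expressing cells.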
D1 ag: Allosteric Agonists of the Human D1 Dopamine Receptor: qHTS; HEK293 T-REx D1 cells, calcium flux, agonist mode; 360,000 tested, 1% active; activation, % at 2 µM; further: 0% is about no effect
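Agonism was scored from calcium flux recorded over 180 s (1 read/s) after pintool compound addition, following a 10-cycle baseline. Cells were inducible force-coupled HEK293 TREx D1, plated overnight at 30 C and loaded with no-wash calcium dye.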
* hit, by the source's call. Unless noted, no stated cut-off is given here; in the data, active means activation above about 30%; inactive means the rest.

For COc1ccc(NC(=O)CCS(=O)(=O)c2nc(-c3cccs3)cc(C(F)(F)F)n2)cc1OC the results were TRHR agonist 0, D1 PAM 2, D1 antag 2, TRHR enhancer -1 and D1 ag 2.
Screening Cc1ccc(N(CC(=O)NC2CCCC2)C(=O)CCCC(=O)Nc2ccccn2)cc1C returned TRHR agonist -2, D1 PAM -7, D1 antag -46*, TRHR enhancer 3 and D1 ag 1.
Screening CCOc1ccc(C2c3[nH]c4ccccc4c3CCN2C(=O)Cc2cccc(OCC)c2OCC)cc1 (stereo not drawn) returned TRHR agonist 1, D1 PAM -5, D1 antag 3, TRHR enhancer 5 and D1 ag 1.
`COc1ccc(-c2nc3ccccc3s2)cc1NC(=O)c1ccccc1OC` gave TRHR agonist -1, D1 PAM -3, D1 antag -5, TRHR enhancer 34* and D1 ag 3.
For COc1ccc(C(=O)NC(=S)Nc2cccc(S(=O)(=O)N3CCOCC3)c2)cc1 the results were TRHR agonist 0, D1 PAM -7, D1 antag 9, TRHR enhancer -9 and D1 ag 9.
Cc1ccc(C(=O)c2oc3ccccc3c2NC(=O)c2cc(-c3ccc(Cl)cc3)on2)cc1 was read as TRHR agonist 0, D1 PAM 1, D1 antag -4, TRHR enhancer -2 and D1 ag 2.
Screening O=c1cc(-c2ccccc2)nc2nc(SCc3ccccc3)[nH]n12 returned TRHR agonist 0, D1 PAM -7, D1 antag -32*, TRHR enhancer 1 and D1 ag 1.
For C=CCN1C(=O)CN=C1Nc1ccc(F)cc1 the results were TRHR agonist 0, D1 PAM -2, D1 antag 1, TRHR enhancer -14 and D1 ag -1.
`COc1ccc([C@]23Cc4cc(C#N)ccc4C(O2)c2c(c4ccc(OC)cc4oc2=O)O3)cc1` gave TRHR agonist 0, D1 PAM -1, D1 antag 0, TRHR enhancer 12 and D1 ag 1.
Cc1cc(C)nc(Nc2nc3ccccc3o2)n1 was read as TRHR agonist 1, D1 PAM -14, D1 antag -31*, TRHR enhancer -1 and D1 ag 5.
`ClC1(Cl)CC1CSc1nc2ccccc2[nH]1` (stereo not drawn) gave TRHR agonist -1, D1 PAM -3, D1 antag -34*, TRHR enhancer 0 and D1 ag 5.
`COc1ccc(C[C@H]2c3cc(O)c(OC)cc3CC[N+]2(C)[O-])cc1O` (stereo partly drawn) gave TRHR agonist 0, D1 PAM -7, D1 antag -83*, TRHR enhancer 6 and D1 ag 5.
Screening O=C(CCSc1ccccc1)Nc1ccc(OCc2ccccc2)cc1 returned TRHR agonist 2, D1 PAM -10, D1 antag -30*, TRHR enhancer -8 and D1 ag 5.
CCOC(=O)c1c(C)n(-c2ccc(C)cc2)c2ccc(OCC(O)CNCC3CCCO3)cc12 (stereo not drawn) was read as TRHR agonist 0, D1 PAM 0, D1 antag 35, TRHR enhancer 1 and D1 ag 60*.
`COc1ccc(C(C(=O)NC2CCCC2)N(Cc2ccco2)C(=O)c2snc(C(N)=O)c2N)cc1OC` (stereo not drawn) gave TRHR agonist 0, D1 PAM -4, D1 antag -33*, TRHR enhancer -3 and D1 ag 4.
`O=C(NN1CCCCC1)c1cccc(COc2ccc(Cl)cc2)c1` gave TRHR agonist 1, D1 PAM -3, D1 antag -31*, TRHR enhancer 2 and D1 ag 5.
Screening CCOc1ccccc1CNC(=O)C1CCN(C(=O)N2CC(CC)Oc3ccc(C)cc32)CC1 (stereo not drawn) returned TRHR agonist 0, D1 PAM 1, D1 antag 0, TRHR enhancer 4 and D1 ag 0.
O=C(NCCc1ccccc1)c1cc(S(=O)(=O)N2CCCC2)ccc1F was read as TRHR agonist 0, D1 PAM 3, D1 antag -7, TRHR enhancer 1 and D1 ag 4.
`Cc1ccc(-c2noc(CNC(=O)c3ccc(Br)o3)n2)cc1` gave TRHR agonist -1, D1 PAM 0, D1 antag -16, TRHR enhancer 0 and D1 ag 8.
Screening COc1ccccc1CNC(=O)CCCn1c(=O)c2ccccc2n(Cc2ccc(C)cc2)c1=O returned TRHR agonist -1, D1 PAM 2, D1 antag 1, TRHR enhancer -3 and D1 ag 1.
For Cc1csc(CNc2ncnc3ccc(-c4ccc5c(ccn5C)c4)cc23)c1 the results were TRHR agonist 0, D1 PAM 2, D1 antag 5, TRHR enhancer 0 and D1 ag 3.
`O=S(=O)(NCc1ccc(F)cc1)c1ccc(Br)cc1Br` gave TRHR agonist 0, D1 PAM 3, D1 antag -32*, TRHR enhancer -9 and D1 ag -1.
COc1ccc(C)cc1NC(=O)Nc1ccccc1OCc1cc(=O)n2ccccc2n1 was read as TRHR agonist 0, D1 PAM -2, D1 antag -6, TRHR enhancer -1 and D1 ag -1.
CCn1c(CNC(=O)Cc2ccc(OC)cc2)nnc1SCC(=O)NC1CCCCC1 was read as TRHR agonist 0, D1 PAM -5, D1 antag -39*, TRHR enhancer -3 and D1 ag 0.
CC(=O)Nc1ccc(C2Nc3c(C)cc(C)cc3-c3cc(C)nn32)cc1 (stereo not drawn) was read as TRHR agonist 2, D1 PAM 1, D1 antag -26, TRHR enhancer 3 and D1 ag 7.
Screening CC(=O)c1ccc(NC(=O)N2CCN(c3cccc(Cl)c3)CC2)cc1 returned TRHR agonist -2, D1 PAM -8, D1 antag -51*, TRHR enhancer 3 and D1 ag 20.
For Cc1ccc(NC(=S)N2CCC(N(C)CC3CCCO3)CC2)cc1 (stereo not drawn) the results were TRHR agonist -1, D1 PAM -4, D1 antag -40*, TRHR enhancer -3 and D1 ag -1.
Screening CCOc1ccc(C2C(=O)N(C3CCCCC3)CC(=O)N2C2CCCC2)cc1OC (stereo not drawn) returned TRHR agonist -1, D1 PAM 0, D1 antag -7, TRHR enhancer 6 and D1 ag -5.
Screening CCOc1ccccc1C(=O)NCC(=O)N(C)Cc1ccccc1C returned TRHR agonist 0, D1 PAM -4, D1 antag -43*, TRHR enhancer -6 and D1 ag 6.
Screening Cn1c(C(N)=O)cnc1Sc1ncc(C(F)(F)F)cc1Cl returned TRHR agonist 0, D1 PAM -6, D1 antag -47*, TRHR enhancer 0 and D1 ag 5.
